Results reported in PubChem BioAssay AID1053205 (Broad Institute, 2014).
Results with a measured potency or affinity are listed apart. Records with an inconclusive call do not appear. Activity calls are given as the source filed them.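 The calls were made as follows: active = compounds lowering the FRET ratio whose fitted half-maximal concentration is at most twice their top tested dose; inconclusive = flat partial drop between 30 and 70 percent, or bad fit; inactive = the rest.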

The compounds below were run against Voltage-dependent L-type calcium channel subunit alpha-1D (Homo sapiens) (UniProt Q01668) (assay: disruptors of CaV1.3 IQ/ICDI domain association – cell-based, HEK293, YFP-IQ/CFP-ICDI FRET, cherry-picks, dose response (AID 1053205;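 also: 0% = median of neutral control wells and -100% = median of positive control wells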)). Settings: HEK293 YFP-IQ/CFP-ICDI FRET ratio, 10 min; series mostly up to 35 µM.
Voltage-dependent L-type calcium channel subunit alpha-1D (Homo sapiens), sequence (Q01668 whole entry, looked up, the tested form may be a part): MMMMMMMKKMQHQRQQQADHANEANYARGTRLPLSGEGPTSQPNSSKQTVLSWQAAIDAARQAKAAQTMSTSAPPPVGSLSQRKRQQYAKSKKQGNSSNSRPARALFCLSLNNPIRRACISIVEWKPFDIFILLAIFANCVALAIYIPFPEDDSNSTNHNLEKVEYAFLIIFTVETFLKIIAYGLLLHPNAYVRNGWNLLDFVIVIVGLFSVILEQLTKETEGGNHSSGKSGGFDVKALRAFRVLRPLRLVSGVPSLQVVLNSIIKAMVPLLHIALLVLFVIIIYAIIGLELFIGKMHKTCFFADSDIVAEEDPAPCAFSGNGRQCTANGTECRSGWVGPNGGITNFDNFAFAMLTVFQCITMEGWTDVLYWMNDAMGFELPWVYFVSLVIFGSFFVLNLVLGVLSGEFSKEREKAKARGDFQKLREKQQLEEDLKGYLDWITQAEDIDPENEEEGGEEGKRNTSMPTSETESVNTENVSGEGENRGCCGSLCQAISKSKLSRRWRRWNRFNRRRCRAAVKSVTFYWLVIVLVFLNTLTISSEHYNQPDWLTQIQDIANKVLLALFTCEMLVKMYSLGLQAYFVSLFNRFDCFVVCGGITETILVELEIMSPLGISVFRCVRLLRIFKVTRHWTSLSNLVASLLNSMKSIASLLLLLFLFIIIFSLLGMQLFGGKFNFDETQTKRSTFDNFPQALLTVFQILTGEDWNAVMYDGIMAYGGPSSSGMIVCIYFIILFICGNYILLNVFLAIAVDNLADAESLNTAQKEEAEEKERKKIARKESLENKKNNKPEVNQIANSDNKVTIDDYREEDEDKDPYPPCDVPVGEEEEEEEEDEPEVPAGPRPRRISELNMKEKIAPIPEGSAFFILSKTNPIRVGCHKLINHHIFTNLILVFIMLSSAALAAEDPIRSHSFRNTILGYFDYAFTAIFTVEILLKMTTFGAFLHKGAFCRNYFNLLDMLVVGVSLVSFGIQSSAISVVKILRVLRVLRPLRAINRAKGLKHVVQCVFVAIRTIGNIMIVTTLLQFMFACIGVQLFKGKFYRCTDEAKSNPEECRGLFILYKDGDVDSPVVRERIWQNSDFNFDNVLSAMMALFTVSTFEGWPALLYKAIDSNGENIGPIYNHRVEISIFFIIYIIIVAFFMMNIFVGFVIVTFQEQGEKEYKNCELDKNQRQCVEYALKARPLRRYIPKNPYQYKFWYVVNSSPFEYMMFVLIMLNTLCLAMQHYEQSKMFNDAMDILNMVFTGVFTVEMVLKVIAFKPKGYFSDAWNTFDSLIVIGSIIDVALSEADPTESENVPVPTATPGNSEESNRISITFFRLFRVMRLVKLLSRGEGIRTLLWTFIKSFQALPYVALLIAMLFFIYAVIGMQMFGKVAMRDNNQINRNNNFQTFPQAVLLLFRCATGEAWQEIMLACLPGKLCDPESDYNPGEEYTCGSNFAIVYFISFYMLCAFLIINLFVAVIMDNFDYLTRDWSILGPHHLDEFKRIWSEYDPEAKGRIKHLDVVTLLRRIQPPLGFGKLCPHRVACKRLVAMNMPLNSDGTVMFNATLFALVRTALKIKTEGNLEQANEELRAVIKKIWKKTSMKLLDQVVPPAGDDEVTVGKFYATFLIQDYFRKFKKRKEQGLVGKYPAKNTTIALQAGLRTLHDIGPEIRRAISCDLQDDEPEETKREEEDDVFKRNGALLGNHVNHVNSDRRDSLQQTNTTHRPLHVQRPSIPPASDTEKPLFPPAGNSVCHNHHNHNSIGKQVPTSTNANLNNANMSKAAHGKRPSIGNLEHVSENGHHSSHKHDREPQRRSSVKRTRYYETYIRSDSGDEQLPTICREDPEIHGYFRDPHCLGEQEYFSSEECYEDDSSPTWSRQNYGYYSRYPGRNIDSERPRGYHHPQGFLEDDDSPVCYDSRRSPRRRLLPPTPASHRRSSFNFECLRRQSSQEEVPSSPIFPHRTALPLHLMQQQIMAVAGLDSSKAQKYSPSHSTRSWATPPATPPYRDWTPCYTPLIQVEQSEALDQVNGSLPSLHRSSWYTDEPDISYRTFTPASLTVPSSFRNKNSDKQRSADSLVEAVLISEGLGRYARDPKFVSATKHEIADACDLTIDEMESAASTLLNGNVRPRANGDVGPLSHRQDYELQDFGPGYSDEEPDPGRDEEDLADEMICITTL

outcome, inactive:
CCCOc1c(Br)cc(C2C3=C(CCCC3=O)N(C)C3=C2C(=O)CCC3)cc1OC
COc1cc(C(=O)OCC(C)=O)cc(NC(=O)c2ccco2)c1OC
O=C(Nc1ccc(-c2ccco2)cc1)C1CCCN(Cc2ccco2)C1 (configuration not stated)
Nc1cccc2c1C(=O)N(c1ccccc1)C2=O
Cc1cc(=O)oc2cc(OC(=O)c3cncc(Br)c3)ccc12
CC(=O)NNc1cc(N2CCOCC2)nc(N2CCOCC2)n1
Cc1cc(CNC(=O)c2ccc3c(c2)OCO3)c2ccccc2n1
Cc1c(C=O)c2ccccn2c1C(=O)c1cccs1
CCOc1ccc(S(=O)(=O)Nc2ccc(C(=O)N(CC)CC(=O)NCc3cccs3)cc2)cc1
O=C(c1cccc(Cl)c1)N1CCC(=O)N(C(COCc2ccccc2)Cc2ccccc2)CC1 (configuration not stated)
O=C(NNc1cc(N2CCCC2)nc(N2CCCC2)n1)c1ccc([N+](=O)[O-])cc1
COc1ccc(C2CC(c3cccs3)=NN2c2nc(C)c(C(C)=O)s2)cc1OC (configuration not stated)
c1ccc2cc3c(NCCN4CCOCC4)ccnc3cc2c1
CC(C)(C)c1csc(N/N=C/c2ccc(O)cc2)n1
CCOC(=O)c1c2ccc(OCC(=O)NN)cc2n2ccccc12
Cc1cc(-c2nc3cccnc3s2)ccc1NS(=O)(=O)c1cccs1
CC(=O)c1cc2c(ccc3ccccc32)oc1=O
CCOCCCNc1c(CC)c(C)c(C#N)c2nc3ccccc3n12
S=c1[nH]c2ccc(Cc3ccc4[nH]c(=S)[nH]c4c3)cc2[nH]1
N#Cc1ccc(/C=C\c2nccc3c2[nH]c2ccccc23)cc1
O=C(NCc1nnnn1-c1ccc(Cl)cc1)C1CC(=O)N(c2ccc(F)cc2)C1 (configuration not stated)
CCCCn1nc(NC(=O)c2cccs2)c2cc3cc(OC)ccc3nc21
N#CC(C#N)=C1C=CC=CN1/C(=C\c1ccccc1)C(=O)c1cccs1
COC(=O)C1=CN(Cc2ccc(OC)c(OC)c2)C=C(C(=O)OC)C1c1cccc(F)c1
CCc1ccccc1S(=O)(=O)Cc1ccc(C(=O)N2CCN(c3ccccc3OC)CC2)o1
COc1ccc(Cn2nnnc2C(CC(C)C)N2CCC(C(N)=O)CC2)cc1 (configuration not stated)
CSCCC1(C(=O)O)NC(c2ccccc2O)C2C(=O)N(C(C)C)C(=O)C21 (configuration not stated)
Cc1cc2cc(CNC(=O)c3ccco3)ccc2n1C
COc1ccc(C2c3ccc(O)cc3Oc3ncn4nc(-c5ccccn5)nc4c32)cc1 (configuration not stated)
CCN(CC)CCCNc1nc(C)cc(COC)c1C#N
CC(C)(C)[C@H]1CCC(=O)N([C@H](CSc2ccccc2)Cc2ccccc2)CC1
N#Cc1c2ccc(O)cc2n2ccccc12
Cc1cc(-n2c(=O)c(C#N)cc3c(=O)n4ccccc4nc32)no1
N#Cc1c2ccc(OCC(N)=O)cc2n2ccccc12
c1ccc(-c2cn3nc4c(nc3n2)CCCC4)cc1
Cc1cc(-c2ccccc2)c2ccc(NC(=O)C(C)(C)C)nc2n1

FRET change, negative = inhibition, inactive:
CCOC(=O)c1cc2c(=O)n3cccc(C)c3nc2n(CC(C)C)c1=NC(=O)c1ccco1 159% [at 8 µM]
